These results are taken from PubChem BioAssay AID2685 (National Center for Advancing Translational Sciences (NCATS), 2010).

Each structure is given as a SMILES string. Out of some 320,000 compounds screened, about 2,100 (0.66%) were called active. Roughly 53% stayed inconclusive and do not appear here. The call rests on the fitted dose curve; in most records, active means well fitted inhibition curve with a large enough effect in the signal ratio, with a control signal flat (not every such curve was filed as active); inconclusive means small, poorly fitted or top-dose-only effect, or effect the other way, or a change in a side signal; inactive means flat fitted curve, though single readings scatter; the % refers to the signal ratio. What follows is part of a selection rich in actives, with near analogues and random picks from the rest.
Potency means the concentration at half of the fitted maximal effect.

This assay in a line: qHTS Assay for Lipid Storage Modulators in Drosophila S3 Cells.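 On cell number change: cells counted by Cell Tracker Red CMTPX staining in the red channel.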 On lipid storage change, negative = inhibition: on the % scale 0 is the no-effect control and ±100 the full control effect. The conditions noted are these: BODIPY lipid droplet fluorescence, 18-24 h, cells fed with added oleic acid; cell number change: measured here: cell count max response; series mostly up to 46.1 µM; lipid storage change, negative = inhibition: at the top concentration. In short, it runs like this: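 Drosophila S3 cells got compounds at several concentrations plus oleic acid (400 uM solution). Laser-scanning cytometry with 488 nm excitation read lipid droplets at 500-530 nm and cells at 575-640 nm. Percent activity was relative to 20 uM Triacsin C.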
Consider `NC(=O)Cn1cc(/C=N\NS(=O)(=O)c2cccc([N+](=O)[O-])c2)c2ccccc21`, for which the “lipid storage change, negative = inhibition” value is 2.72% (inactive) and the cell number change is 1.79%.

As to `COc1ccccc1/C=C/C1(C(=O)NC2CCCC2)CC(=O)N1c1ccc(F)cc1` (stereo unspecified), the “lipid storage change, negative = inhibition” value was -14.5% (inactive) and the cell number change is -14.3%.

Consider `Nc1nc2c(C(=O)N3CCOCC3)nnn2c2ccccc12`, for which the “lipid storage change, negative = inhibition” value is 5.07% (inactive) and the cell number change stood at 6.42%.

Take `Cc1ccc(NC(=O)COc2coc(CN3CCc4ccccc4C3)cc2=O)c(C)c1`: the outcome was “inactive [at 0.0737 µM]”.

Take `CSc1nc(-c2ccccc2)nc(C(Cl)Cl)n1`: the Potency was 8.2 µM (active) and the cell number change was -22.1%.

Regarding `CCC(C(=O)NCc1ccco1)N(C(=O)CNS(=O)(=O)c1ccc(C)cc1)c1ccccc1OC` (stereo unspecified), the “lipid storage change, negative = inhibition” value is 6.8% (inactive) and the cell number change was -11.8%.

As for `CCc1nnc(NC(=O)CCC(=O)NCc2ccc(C)cc2)s1`, the compound was classed as inactive.

As for `CCOc1cc(C(=S)N2CCN(C)CC2)ccc1OCC(=O)N1CCOCC1`, the “lipid storage change, negative = inhibition” value was 12.5% (inactive) and the cell number change is -0.877%.

For `O=C(NCc1ccccc1)/C(=C/c1ccc([N+](=O)[O-])cc1)NC(=O)c1ccco1`, the outcome was inactive and the cell number change is -3.81%.

As for `Cc1cc(C)nc(SCc2ccc([N+](=O)[O-])cc2)n1`, the “lipid storage change, negative = inhibition” value was -12.6% (inactive) and the cell number change was -8.5%.

`CC1=Nc2ccccc2N=C(NC(=O)CSC(=S)N2CCCCC2)C1c1ccccc1` (stereo unspecified): the “lipid storage change, negative = inhibition” value was 4.9% (inactive) and the cell number change was 11.1%.

As to `Cc1cc(=O)oc2c3c(cc(OCC(=O)N4CCC(C(=O)O)CC4)c12)OC(C)(C)CC3`, the outcome was inactive and the cell number change is 22.1%.

As for `Cn1c(=O)n(C)c2cc(NC(=O)c3ccc(F)cc3)ccc21`, the compound was classed as inactive and the cell number change was -7.46%.

As to `O=C(c1ccc(F)cc1)C1CCN(C(=O)NCc2ccccc2)CC1`, the “lipid storage change, negative = inhibition” value was 12.7% (inactive) and the cell number change was 2.65%.

Consider `Cc1ccc(-c2nc(NCc3ccco3)n(C(=O)c3ccco3)n2)cc1`, for which the “lipid storage change, negative = inhibition” value is -2.37% (inactive) and the cell number change is -0.0963%.

Regarding `CCOc1ccc(NC(=O)C2CCCN(S(=O)(=O)c3ccc4[nH]c(=O)ccc4c3)C2)cc1` (stereo unspecified), the Potency is 20.6 µM (active) and the cell number change was 23.6%.

Take `CCOC(=O)c1ccc(NC(=S)NNC(=O)c2cc(-c3cccnc3)nc3ccccc23)cc1`: the “lipid storage change, negative = inhibition” value is -22.8% (inactive) and the cell number change was -10.9%.

`O=C(CN1C(=O)CCC1=O)Nc1cccc(NC(=O)CN2C(=O)CCC2=O)c1`: the “lipid storage change, negative = inhibition” value was -8.67% (inactive) and the cell number change came to -5.66%.

On to `O=C(Nc1ccc(OC(F)F)cc1)c1ncc(Cl)c(Cl)c1Cl`, for which the result was inactive and the cell number change is 21.1%.

Take `CCOc1ccccc1/C=N/NC(=O)c1nnn(-c2nonc2N)c1CN1CCCC1`: the Potency was 20.6 µM (active) and the cell number change was 16%.

On to `CC(=O)c1c(C)[nH]c(C(=O)Nc2nc(C)cs2)c1C`, for which the “lipid storage change, negative = inhibition” value was -4.83% (inactive) and the cell number change amounted to -7.81%.

Turning to `CCOC(=O)c1c[nH]c2c(C)cc(C)cc2c1=O`, the “lipid storage change, negative = inhibition” value is -5.71% (inactive) and the cell number change is -13.9%.

On to `Cc1cccc(C)c1NC(=O)N1C2CCC1CC(O)(c1cccnc1)C2` (stereo unspecified), for which the “lipid storage change, negative = inhibition” value is 0.613% (inactive) and the cell number change was 9.99%.

Consider `Cc1cccc(CSCCNC(=O)CSCc2ccc([N+](=O)[O-])cc2)c1`, for which the Potency was 14.6 µM (active) and the cell number change was -21.3%.

In the case of `CCOC(=O)C1=NNC2C(=O)N(CC)C(=O)C12` (stereo unspecified), the Potency is 13 µM (active) and the cell number change is 12.2%.

Regarding `Cc1c(C(=O)N2CCN(CCc3ccccn3)CC2)oc2ccc(F)cc12`, the “lipid storage change, negative = inhibition” value is -2.08% (inactive) and the cell number change came to 0.99%.

On to `CCn1c2ccc(C)cc2c2nc3cc(C(=O)O)ccc3nc21`, for which the call was inactive and the cell number change was -5.53%.

Consider `CC(C)CC(NC(=O)c1ccccc1)C(=O)OCC(=O)Nc1ccc(Br)cn1` (stereo unspecified), for which the outcome was inactive.

Take `O=C(Nc1cccc(C(F)(F)F)c1)c1sc(Cl)nc1C(F)(F)F`: the Potency is 10.3 µM (active) and the cell number change was -10.2%.

Regarding `COc1cccc(CN2CC(C(=O)N3CCOCC3)CCC2=O)c1` (stereo unspecified), the result was inactive and the cell number change amounted to -3.29%.

As for `CC(C)[C@H](NC(=O)NCc1ccc(Cl)cc1)C(=O)O`, the compound was called inactive.

Consider `COc1ccc(CNC(=O)CC2(CC(=O)O)CCCCC2)cc1`, for which the “lipid storage change, negative = inhibition” value is -10.1% (inactive) and the cell number change was -16.2%.

For `CCS(=O)(=O)c1ccc2oc(Nc3ccc(C(C)C)cc3)nc2c1`, the compound was classed as inactive and the cell number change was determined as 2.93%.

`CCOc1ccc(C(C)=O)cc1CN1C(=O)NC2(CCCCCC2)C1=O`: the Potency is 0.13 µM (active) and the cell number change is 3.15%.

Regarding `CC(C)(C)OC(=O)CN1C(=O)S/C(=C\c2ccc(-c3cccc(C(=O)O)c3)o2)C1=O`, the “lipid storage change, negative = inhibition” value is -14.2% (inactive) and the cell number change was 2.36%.

In the case of `COc1cccc(-c2cc(C(=O)Nc3ccc4c(c3)OCCO4)c3ccccc3n2)c1`, the “lipid storage change, negative = inhibition” value was 26.5% (inactive).

Take `COc1cc(C(=O)N2CCN(C3CCCCC3)CC2)cc(OC)c1OC`: the “lipid storage change, negative = inhibition” value was -6.47% (inactive) and the cell number change is 26.9%.

In the case of `Cc1nc(SCC(=O)N(C)Cc2ccco2)c2c(C)c(C)sc2n1`, the “lipid storage change, negative = inhibition” value was 14.1% (inactive) and the cell number change worked out at -25.2%.

`CC(C)(C)c1ccc(OCCC(=O)OCC(=O)Nc2cccnc2Cl)cc1`: the “lipid storage change, negative = inhibition” value is -4.76% (inactive) and the cell number change worked out at -11.9%.

Take `O=C(O)c1ccc(NC(=O)c2cn(-c3ccccc3)nc2-c2cccc(Cl)c2)cc1`: the “lipid storage change, negative = inhibition” value was -13.3% (inactive) and the cell number change is 4.66%.

For `COc1ccc(CC(=O)N(C)Cc2ccc(Cl)cc2)cc1S(=O)(=O)N1CCOCC1`, the outcome was inactive.

`CC1CN(Cc2cc(=O)oc3cc(O)c(Cl)cc23)CC(C)O1` (stereo unspecified): the Potency was 1.64 µM (active) and the cell number change was -11.3%.

For the compound `O=C(CN1C(=O)C2C3CCC(C3)C2C1=O)OCC(=O)c1cccc([N+](=O)[O-])c1` (stereo unspecified), the “lipid storage change, negative = inhibition” value is 4.51% (inactive) and the cell number change worked out at 2.72%.

For the compound `O=C(NCc1ccccc1Cl)C1CCC(=O)N(CCCN2CCCC2=O)C1` (stereo unspecified), the “lipid storage change, negative = inhibition” value is -1.29% (inactive) and the cell number change came out at -14.7%.

Turning to `N=c1c(C(=O)NCCN2CCOCC2)cc2c(=O)n3ccccc3nc2n1CCc1ccccc1`, the call was inactive and the cell number change was determined as 15.8%.

Regarding `CC(=O)Nc1ccc(S(=O)(=O)Nc2nnc(C3CCCCC3)s2)cc1`, the Potency is 3.66 µM (active) and the cell number change was 6.53%.
